Source: PubChem
BAZ2B inh: qHTS Assay for Inhibitors of BAZ2B | Bromodomain adjacent to zinc finger domain protein 2B (Homo sapiens), Q9UIF8 | AlphaScreen BAZ2B-H3K14Ac peptide displacement | Potency, µM (highest dose often 114 µM), most hits filed as inhibitors | 360,000 compounds, 4.4% hits; also: nearly all actives have a fitted effect of over 60% in size
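In this displacement format the biotinylated H3(5-23) peptide acetylated at Lys14 serves as ligand at 50 nM, with BAZ2B at 50 nM in PBS pH 7.4 containing 0.01% Tween-20. Donor and acceptor beads are 10 ug/mL final.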
G9a block: qHTS Assay for Inhibitors of Histone Lysine Methyltransferase G9a; G9a H3K9 monomethylation, AlphaScreen, 2 h; Histone-lysine N-methyltransferase EHMT2 (Homo sapiens), Q96KQ7; 350,000 compounds, 8.8% hits; AID 504332, 2011; Potency, µM (top dose mostly 102 µM), most hits filed as inhibitors; also: nearly all actives have a fitted effect of over 75% in size
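Quantitative HTS format: methyltransferase activity on a biotin-tagged H3K9 peptide is measured by AlphaScreen, using a rabbit anti-monomethyl-H3K9 antibody with streptavidin donor and anti-IgG acceptor beads. Final levels are 20 nM enzyme, 500 nM peptide, 20 uM SAM; 2 h RT.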
JMJD2A Tudor inh: qHTS Assay for Inhibitors of JMJD2A-Tudor Domain; Potency, µM (titrated, usually from 114 µM), most hits filed as inhibitors; AlphaScreen JMJD2A-Tudor / H3K4me3 peptide binding; 390,000 compounds, 4.4% hits; Lysine-specific demethylase 4A (Homo sapiens), O75164; also: nearly all actives have a fitted effect of over 50% in size
Target sequence (O75164 whole entry, looked up, the tested form may be a part): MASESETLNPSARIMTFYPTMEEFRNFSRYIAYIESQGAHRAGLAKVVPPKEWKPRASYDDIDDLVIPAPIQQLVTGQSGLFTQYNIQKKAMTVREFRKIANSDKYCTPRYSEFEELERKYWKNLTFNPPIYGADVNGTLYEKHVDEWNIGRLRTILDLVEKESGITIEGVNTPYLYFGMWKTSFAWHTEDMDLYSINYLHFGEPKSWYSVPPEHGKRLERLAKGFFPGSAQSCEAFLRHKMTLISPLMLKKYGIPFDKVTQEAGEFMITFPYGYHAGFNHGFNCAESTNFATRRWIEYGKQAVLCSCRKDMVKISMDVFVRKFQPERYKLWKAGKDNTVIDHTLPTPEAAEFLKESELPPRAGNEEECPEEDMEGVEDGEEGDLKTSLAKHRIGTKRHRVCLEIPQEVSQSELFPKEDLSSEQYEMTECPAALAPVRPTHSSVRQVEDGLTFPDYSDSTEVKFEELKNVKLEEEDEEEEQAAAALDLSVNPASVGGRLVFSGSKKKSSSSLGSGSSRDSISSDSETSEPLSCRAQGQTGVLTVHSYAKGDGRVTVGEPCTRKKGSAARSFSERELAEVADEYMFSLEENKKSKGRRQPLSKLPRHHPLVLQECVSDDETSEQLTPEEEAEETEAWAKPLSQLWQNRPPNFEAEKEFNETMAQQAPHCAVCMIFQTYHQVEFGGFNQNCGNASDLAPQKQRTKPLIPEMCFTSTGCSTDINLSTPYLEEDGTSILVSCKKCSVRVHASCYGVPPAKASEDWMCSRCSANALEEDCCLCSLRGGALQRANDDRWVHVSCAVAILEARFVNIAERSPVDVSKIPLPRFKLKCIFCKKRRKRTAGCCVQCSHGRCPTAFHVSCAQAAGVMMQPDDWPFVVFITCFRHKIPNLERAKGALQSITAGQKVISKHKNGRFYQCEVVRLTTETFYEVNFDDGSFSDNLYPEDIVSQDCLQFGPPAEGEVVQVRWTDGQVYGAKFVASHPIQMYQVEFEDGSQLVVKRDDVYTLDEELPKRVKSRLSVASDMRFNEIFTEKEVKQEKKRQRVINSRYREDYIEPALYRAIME
GLS inhibitor: qHTS for Inhibitors of Glutaminase (GLS); Glutaminase kidney isoform, mitochondrial (Homo sapiens), O94925; GLS enzymatic activity, qHTS titration; Potency, µM (highest dose often 45.5 µM), hits mostly inhibitors; 410,000 compounds, 0.21% hits
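Enzyme dispensed in phosphate buffer (45 mM, pH 8.2, 0.02% Tween-20), compounds pinned in, then 1 mM L-glutamine solution and the glutamate oxidase–HRP–Amplex Red mix added; fluorescence read immediately and again after 30 min at room temperature.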
HP1b binding inh: HTS for Inhibitors of HP1-beta Chromodomain Interactions with Methylated Histone Tails; Chromobox protein homolog 1 (Homo sapiens), P83916; AlphaScreen HP1-beta / biotin-H3K9me3 peptide binding; Potency, µM (titrated, usually from 114 µM), hits mostly inhibitors; 390,000 compounds, 0.56% hits; AID 540317, 2011; also: nearly all actives have a fitted effect of over 70% in size
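Compound inhibition of the preformed complex between 50 nM HP1-beta and 50 nM biotinylated H3K9me3 peptide was read by AlphaScreen. Buffer was PBS pH 7.4 with 0.01% Tween-20. Incubations ran 30 min at room temperature, with 10 ug/mL donor/acceptor beads.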
Large screens that a line does not name were inactive; ! = not active in a repeat. An excerpt weighted towards active compounds, which were near 10% of everything screened. Calls follow the shape of the dose curve; as a rule, active = well fitted curve in the direction sought with a large enough effect; inconclusive = small, poorly fitted or top-dose-only effect, or another doubt; inactive = no such curve, though single readings can be large; an effect the other way counts as inactive or inconclusive.

O=C(CSc1ncc(C(=O)O)n1-c1ccc(F)cc1)NCc1ccc2c(c1)OCO2	G9a block 45µM
CCCn1c(C)cc(/C=C(\C#N)C(=O)OCC(=O)Nc2ccc(OC)c(Cl)c2)c1C	none
COc1ccc(CCNC(=O)Nc2ccc3c(c2)c(=O)n(C)n3Cc2ccc(F)cc2)cc1OC	none (no result: BAZ2B inh, G9a block, JMJD2A Tudor inh, HP1b binding inh)
Cc1ccc(S(=O)(=O)n2nc(C)c(S(=O)(=O)N3CCCCC3)c2C)cc1	G9a block 44.7µM!
Cc1nnc(NC(=O)C23CC4CC(C)(CC(C)(C4)C2)C3)s1	none (no result: BAZ2B inh, G9a block)
Cc1ccc(CNC(=O)c2ccc(Cn3nc(C)c(Cl)c3C)o2)cc1	BAZ2B inh 50.1µM, G9a block inconclusive, JMJD2A Tudor inh inconclusive
NC(Cc1cccc(-c2ccccc2CP(=O)(O)O)c1)C(=O)O (configuration not stated)	G9a block 9.5µM! (no result: BAZ2B inh, JMJD2A Tudor inh, GLS inhibitor, HP1b binding inh)
CS(=O)(=O)c1ccc(Sc2nc3ccccc3s2)c([N+](=O)[O-])c1	JMJD2A Tudor inh inconclusive
C/C(=N\NC(=O)c1cccc(S(=O)(=O)N2CCCC2)c1)c1cccs1	JMJD2A Tudor inh 56µM
Cc1nc(CN(C)c2ncnc3ccc(-c4ccc5c(c4)OCO5)cc23)cs1	JMJD2A Tudor inh 89µM (no result: BAZ2B inh, G9a block, HP1b binding inh)
Cc1nc2c(C(=O)NCc3ccc(F)cc3)c[nH]n2c(=O)c1Cl	G9a block 50µM
COc1ccc(C2=C(C#N)C(=O)OC2)cc1	BAZ2B inh inconclusive, G9a block 32µM
COc1cc(C(=O)NCCc2nc3ccccc3n2C)cc(OC)c1OC	none
O=C(CSCc1nc2ccccc2[nH]1)Nc1ccccc1	none
CCCCCNC(=O)c1ccc2c(c1)nc(C)n2-c1cccc(C)c1	none
Cn1c(CSCCOc2ccccc2)n[nH]c1=S	G9a block 10µM, JMJD2A Tudor inh 6.3µM
Cc1ccc(C)c(OCC(=O)Nc2ccc(S(=O)(=O)Nc3onc(C)c3C)cc2)c1	none
N#Cc1c(-c2ccccc2)nc(SCC(=O)Nc2nnc(C(F)(F)F)s2)[nH]c1=O	G9a block 50µM
COc1cc(CCCN2C(=S)NC[C@@H]2CC2CCCCC2)cc(OC)c1OC	none
CC(C)(NO)/C(=N/O)c1ccc(Br)cc1	BAZ2B inh inconclusive, G9a block 32µM, JMJD2A Tudor inh 28µM
CCOC(=O)C1=C(C)N(CCCC(=O)NCc2ccc3c(c2)OCO3)C(=O)NC1c1ccc(Br)cc1 (configuration not stated)	none
CCOC(=O)C1CCN(Cc2ccc3ccccc3c2)CC1	BAZ2B inh inconclusive, G9a block inconclusive, JMJD2A Tudor inh 56µM, HP1b binding inh inconclusive
COc1ccc(N2CCN(C(=O)CN=C3NS(=O)(=O)C(c4ccc(C)cc4)=C3C)CC2)cc1	G9a block 39.8µM
CCCCCn1c(SCCN2CCOCC2)nc2c1c(=O)[nH]c(=O)n2C	G9a block 25µM
CCOc1cc2[nH]c(=S)n(CCCN3CCN(C)CC3)c(=O)c2cc1OCC	none (no result: BAZ2B inh, G9a block)
CN1CCN(C(c2ccc(F)cc2)c2ccc3cccnc3c2O)CC1 (configuration not stated)	none (no result: BAZ2B inh, G9a block)
Cc1cccc(NS(=O)(=O)c2ccc3[nH]c4c(c3c2)CCCCCC4)c1	G9a block 16µM, JMJD2A Tudor inh inconclusive
CN1CCN(S(=O)(=O)c2ccc(Nc3ccc(F)cc3)c([N+](=O)[O-])c2)CC1	BAZ2B inh inconclusive, G9a block 56µM, JMJD2A Tudor inh inconclusive
O=C(CCS(=O)(=O)c1ccccc1)N(Cc1cccnc1)c1nc2ccc(F)cc2s1	none
Nc1nc(NCc2ccc(Cl)cc2)nc(NCCO)c1[N+](=O)[O-]	none
Oc1ccccc1CNc1cnc2ccccc2c1	none
CCN(CC)c1ccc(NC(=O)CN2CCN(CC(=O)Nc3ccccc3OC)CC2)cc1	BAZ2B inh inconclusive, G9a block 44.7µM, JMJD2A Tudor inh 56.2µM, HP1b binding inh inconclusive
CC(C)c1ccc(S(=O)(=O)/N=C2/C=CC(=O)c3ccccc32)cc1	BAZ2B inh 7.9µM, G9a block 11µM (no result: JMJD2A Tudor inh, GLS inhibitor, HP1b binding inh)
O=C(O)c1cc(O)c2c(c1)[C@@H]([C@H]1c3cc(C(=O)O)cc(O)c3C(=O)c3c(O[C@@H]4O[C@H](CO)[C@@H](O)[C@H](O)[C@H]4O)cccc31)c1cccc(O[C@@H]3O[C@H](CO)[C@@H](O)[C@H](O)[C@H]3O)c1C2=O	JMJD2A Tudor inh 0.89µM, GLS inhibitor 1.8µM, HP1b binding inh 1.3µM (no result: BAZ2B inh, G9a block)
CCOC(=O)CSC1=C(C#N)C(c2ccc(C)cc2)C(C(=O)OC)C(=O)N1 (configuration not stated)	G9a block inconclusive
NNc1nc2ccc(F)cc2s1	BAZ2B inh 44.7µM, G9a block inconclusive, JMJD2A Tudor inh inconclusive
CC(=O)[C@]1(O)Cc2c(O)c3c(c(O)c2[C@@H](O[C@H]2C[C@H](N)[C@H](O)[C@H](C)O2)C1)C(=O)c1ccccc1C3=O	G9a block 13µM, JMJD2A Tudor inh inconclusive (no result: BAZ2B inh)
O=C(c1cccc(NS(=O)(=O)c2ccc(F)cc2)c1)N1CCN(c2ccccc2)CC1	none
CNc1nc(Sc2cccc(C(F)(F)F)c2)cc(C(F)(F)F)n1	none
COC(=O)c1ccc(N2OC3(C)C=CC2CC3)cc1 (configuration not stated)	G9a block 45µM
COc1cc(C=C2C(=O)c3ccccc3C2=O)cc(OC)c1	none (no result: G9a block)
Cc1ccc(S(=O)(=O)c2nc(NCCN(C)C)sc2Cl)cc1	JMJD2A Tudor inh inconclusive
COCCn1c(SCC(=O)Nc2sccc2C(N)=O)nc2cc(Cl)ccc2c1=O	G9a block 45µM
c1ccc(-c2sc3ccccc3c2-c2ccc(OCCN3CCOCC3)cc2)cc1	JMJD2A Tudor inh inconclusive (no result: BAZ2B inh, G9a block)
CC(=O)Nc1ccc(NC(=O)CSc2ncnc3sc(C)c(C)c23)cc1	none
CCC(CC)NCC(O)COc1ccc(Br)cc1 (configuration not stated)	BAZ2B inh 28.2µM, JMJD2A Tudor inh 1µM, HP1b binding inh inconclusive
O=C(NC(=S)Nc1ccc(N2CCOCC2)cc1)c1ccccc1	BAZ2B inh inconclusive, G9a block 4.5µM, JMJD2A Tudor inh inconclusive, HP1b binding inh inconclusive
Cc1cccc(-c2noc(CCCC(=O)NCc3ccco3)n2)c1	none
